High-throughput results (PubChem)
Rows were chosen to be rich in hits. Some 19% of all compounds tested hit in one or more screens of this group.
TGFb inhibitor – TGF-b pathway inhibition | HepG2 CAGA-GFP TGF-b/SMAD3 reporter, GFP fluorescence, 18 h; TGF-beta stimulated, 500 pg/mL final | actives 1.2% (n = 410,000) | Potency, µM (titrated, usually from 46.1 µM), inactives show top-dose activity, negative = inhibition, hits mostly inhibitors | AID 588855; note: potency is the fitted concentration of half-maximal effect; % is set by controls: 0 for no effect and ±100 for the full control effect; nearly all actives have a fitted effect of over 65% in size
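Using HEPG2 CAGA-GFP reporter cells at 1000 cells/well, we pinned test compounds, stimulated with recombinant TGF-beta (500 pg/mL final) and measured total well GFP after 18 h.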
TDP1 cell noCPT – qHTS for Inhibitors of human tyrosyl-DNA phosphodiesterase 1 (TDP1): qHTS in cells in absence of CPT; DT40 Tdp1-/- hTDP1 cells, no CPT, ATP luminescence, 48 h; Potency, µM (titrated, usually from 46.2 µM), inactives show at the highest dose activity change, negative = growth inhibition, hits mostly inhibitors; actives 15% (n = 420,000); AID 686978, 2013; note: potency is the fitted concentration of half-maximal effect; % is set by controls: 0 for no effect and ±100 for the full control effect; nearly all actives have a fitted effect of over 55% in size
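A cellular qHTS used chicken DT40 cells lacking endogenous Tdp1 but carrying stably transfected human TDP1. Compounds were applied without camptothecin, and cell growth kinetics were judged by ATP-dependent luminescence after ≥48 hr.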
DT40 TDP1 CPT – DT40-hTDP1 cell growth loss with CPT | AID 686979 | Potency, µM (titrated, usually from 46.2 µM), inactives show at the top dose activity change, negative = growth inhibition, actives largely listed as inhibitors | actives 12% (n = 420,000) | chicken DT40 Tdp1-/-;hTDP1 cells + 20 nM CPT, ATP luminescence, 48 h; note: potency is the fitted concentration of half-maximal effect; % is set by controls: 0 for no effect and ±100 for the full control effect; nearly all actives have a fitted effect of over 55% in size
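Chicken DT40 Tdp1-/- cells stably complemented with human TDP1 were seeded at 400 cells/well in medium containing 20 nM camptothecin, exposed to pin-transferred compounds, and grown at 37 °C for at least 48 hr. Viability was read as ATP luminescence.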
IL-1B inflam inh – blocks inflammasome-driven IL-1 beta release; THP-1 LPS/ATP IL-1B secretion, AlphaLISA, 16 h; hits give low values; activity change, % at 57.5 µM; actives 4.7% (n = 360,000); in the data active = activity change below about -50%; inconclusive = mostly about -30% to -49%; note: % is set by controls: 0 for no effect and ±100 for the full control effect
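Secreted IL-1B measured by AlphaLISA bead assay after 16 h compound exposure of THP-1 cells; compounds (final up to 57.5 uM) added 1 h before LPS (250 ng/mL) and ATP (1.25 mM) stimulation; lower signal means less secretion.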
HepG2 tox – kills HepG2 cells in TGF-b inhibitor counter-screen. actives 0.76% (n = 410,000). Potency, µM (top dose mostly 46.1 µM), inactives show at the top dose activity change, negative = cytotoxicity, hits mostly cytotoxic. HepG2 CAGA-GFP viability, ATP luminescence, 18 h; note: potency is the fitted concentration of half-maximal effect
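HepG2 CAGA-GFP cells (1000/well, DMEM with 1% FBS) received compound, then TGF-beta at 500 pg/mL final, and were incubated 18 hours at 37 degrees C. Viability was read by CellTiter-Glo luminescence. Media-only wells were set as complete cell-killing and DMSO as no toxicity.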
TDP1 block – inhibitors of human tyrosyl-DNA phosphodiesterase TDP1; Q9NUW8; recombinant TDP1, AlphaScreen DNA substrate cleavage; Potency, µM (top dose mostly 130 µM), for inactives: at the highest dose activity change, negative = inhibition, most hits filed as inhibitors; actives 0.28% (n = 350,000); AID 485290; note: potency is the fitted concentration of half-maximal effect; % is set by controls: 0 for no effect and ±100 for the full control effect; nearly all actives have a fitted effect of over 40% in size
Target sequence (Q9NUW8 whole entry, looked up): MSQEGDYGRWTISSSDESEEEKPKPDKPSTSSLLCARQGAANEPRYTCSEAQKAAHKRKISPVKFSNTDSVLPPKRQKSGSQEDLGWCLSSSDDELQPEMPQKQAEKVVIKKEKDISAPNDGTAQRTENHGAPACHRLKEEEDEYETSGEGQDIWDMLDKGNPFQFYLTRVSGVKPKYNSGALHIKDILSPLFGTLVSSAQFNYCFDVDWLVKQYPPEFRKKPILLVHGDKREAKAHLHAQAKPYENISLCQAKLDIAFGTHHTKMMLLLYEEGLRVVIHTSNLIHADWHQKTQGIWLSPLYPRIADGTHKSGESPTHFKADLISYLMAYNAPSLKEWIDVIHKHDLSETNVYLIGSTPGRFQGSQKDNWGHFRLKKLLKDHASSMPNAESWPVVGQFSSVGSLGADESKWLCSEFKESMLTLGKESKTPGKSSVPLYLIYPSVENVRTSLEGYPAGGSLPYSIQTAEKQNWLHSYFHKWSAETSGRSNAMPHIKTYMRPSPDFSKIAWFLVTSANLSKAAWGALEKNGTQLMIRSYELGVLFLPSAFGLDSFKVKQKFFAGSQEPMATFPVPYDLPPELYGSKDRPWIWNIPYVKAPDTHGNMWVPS
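E. coli-derived human Tdp1, 1 nM final. Cpd preinc 15 min RT; substrate 15 nM final, 5 min RT; AS bead mix 10 ug/ml final, 10 min RT. Signal loss = tyrosine-FITC cleavage. No-enzyme wells = max signal.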
The depositor's hits bear a star; ? = inconclusive; . = not tested or not shown; [ ] = another dose, or the depositor's remark. Unless noted, calls come from the whole dose curve; as a rule, active = well fitted curve in the direction sought with a large enough effect; inconclusive = small, poorly fitted or top-dose-only effect, or another doubt; inactive = no such curve, though single readings can be large; an effect the other way counts as inactive or inconclusive.

SMILES	TGFb inhibitor	TDP1 cell noCPT	DT40 TDP1 CPT	IL-1B inflam inh	HepG2 tox	TDP1 block
O=C(NCc1nc2ccccc2[nH]1)c1cccc(Cl)c1	-5%	-5%	-22%	.	-11%	5%
CCCCCCSc1cccc(-c2nc3ccc(C)cn3c2NCc2ccccc2)c1	?	21µM*	23µM*	-61*	-49%	0%
CC(C)c1ccc(NC(=O)C(NS(=O)(=O)c2ccc3c(c2)CCC(=O)N3)c2ccccc2)cc1 (stereo not given)	-22%	?	21µM*	.	-8%	9%
COc1cccc(C(=O)Nc2nc(C)cs2)c1	4%	-13%	-18%	-15	3%	5%
O=C(COC(=O)/C=C/c1ccco1)NCc1ccco1	-4%	5%	-11%	3	5%	.
N#CCCN(C(=O)COC(=O)c1cc(S(=O)(=O)N2CCOCC2)ccc1Cl)c1ccc(F)cc1	-17%	-19%	10%	-14	7%	.
COc1ccc(C(CC(=O)c2ccccc2)C2CCCCC2=O)cc1 (stereo not given)	-28%	-29%	16µM*	-3	-33%	1%
C[C@@H]1CCCCO[C@H](CN(C)C(=O)Nc2ccc(F)cc2)[C@@H](C)CN([C@H](C)CO)C(=O)c2cc(NC(=O)c3ccccc3)ccc2O1	-13%	?	?	-25	-22%	.
Cc1ccc(N2C(=O)[C@@H]3[C@H](C2=O)C2CCCN2[C@@H]3C(=O)c2ccccc2)cc1 (stereo not given in full)	?	?	-18%	-8	-62%	9%
Cc1ccc(SCC(=O)Nc2ccccc2N2CCOCC2)cc1	1%	?	?	22	-2%	-11%
O=C1C(c2ccnc3ccccc23)=C(O)c2ccccc21	2%	12µM*	13µM*	23	7%	2%
c1ccc(-c2cccc(N3CC4(CCNCC4)C3)c2)cc1	.	9.2µM*	9.2µM*	.	.	.
O=C(NC1CCCC1)C1CCCN(S(=O)(=O)c2cccc3cccnc23)C1 (stereo not given)	-1%	-23%	?	8	-5%	-3%
C=CCc1ccccc1OCC(O)CN1CCN(c2ccc(OC)cc2)CC1 (stereo not given)	-18%	?	16µM*	-22	-43%	11%
COc1c(OC)c2occc2c2oc(=O)ccc12	.	-12%	-27%	.	.	11%[56.1 µM]
COc1ccc(OC)c(CCNC(=O)CCC(=O)N2CCOc3ccc(C)cc32)c1	-5%	?	23µM*	-23	-23%	.
Cc1ccc(CN(C(=O)COc2ccc(Cl)cc2Cl)C2CCS(=O)(=O)C2)o1 (stereo not given)	.	?	?	.	-27%	2%
